TDP43 rescue: qHTS of TDP-43 Inhibitors; TDP-43 expressing yeast growth rescue, BacTiter-Glo, 24 h; Potency, µM (highest dose often 46.1 µM), hits mostly activators; 410,000 tested, 1.8% active; further: nearly all actives have a fitted effect of over 50% in size
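Yeast cells expressing TDP-43 under galactose induction are exposed to compounds for 24 hr at 30 deg C. BacTiter-Glo luminescence measures growth, so protective compounds score as activators.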
FUS yeast rescue: qHTS for Suppressors of FUS Proteinopathy: Primary screen using FUS-linked yeast assay; S. cerevisiae FUS-expressing, growth rescue, OD600, 24 h; Potency, µM (series often up to 76.6 µM), usual class: activators; 390,000 tested, 0.24% active; AID 1347120, 2019; further: nearly all actives have a fitted effect of over 55% in size
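Compound concentration series was pinned onto galactose-induced FUS-expressing yeast seeded at OD 0.005. Plates sat 24hr at 30C; absorbance at 600 nm gave growth. DMSO served as background control.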
Abeta yeast res: qHTS for compounds that reverse cellular toxicity of Amyloid beta (A-beta) peptide in yeast: Primary Screen; yeast expressing A-beta42, growth rescue, OD600, 48 h; response scale: 0% DMSO, 100% iron-clioquinol control; Potency, µM (top dose mostly 46.1 µM), most hits filed as activators; 410,000 tested, 0.063% active; further: nearly all actives have a fitted effect of over 55% in size
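Growth rescue measured by 600 nm absorbance after 48 h yeast culture at 30 C with compound. Values normalized between DMSO and an equimolar ferric chloride plus clioquinol control.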
aSyn rescue: qHTS of alpha-syn Inhibitors | Yeast expressing alpha-synuclein, growth rescue, BacTiter-Glo, 24 h | Potency, µM (titrated, usually from 46.1 µM), actives largely listed as activators | 370,000 tested, 0.14% active; further: nearly all actives have a fitted effect of over 65% in size
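Rescue of yeast growth: cells expressing toxic alpha-synuclein, induced in galactose at OD600 0.02, incubated with compound 24 h at 30 C. ATP luminescence quantified growth; inhibitors of toxicity appear as activators.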
A number is an active result. A selection: hits, their analogues and other compounds. The true share with any hit is near 2.1%. The call rests on the fitted dose curve; in most records, active means well fitted curve in the direction sought with a large enough effect; inconclusive means small, poorly fitted or top-dose-only effect, or another doubt; inactive means no such curve, though single readings can be large; an effect the other way counts as inactive or inconclusive.

Screening CSc1ccc(/C=C/C(=O)OCC(=O)NC2CC2)cc1 returned TDP43 rescue 22.4µM, FUS yeast rescue inactive, Abeta yeast res inactive and aSyn rescue inactive.
For Cc1cc(/C=N/NC(N)=S)c(C)n1-c1ccc(Cl)cc1 the results were TDP43 rescue inconclusive, FUS yeast rescue inconclusive, Abeta yeast res 10µM and aSyn rescue inactive.
Screening COc1cccc2sc(NC(=O)c3ccc4c(c3)OCCO4)nc12 returned TDP43 rescue inactive, FUS yeast rescue inactive and Abeta yeast res inactive.
COc1ccc(-c2csc(C(O)c3ccc(F)c(F)c3)n2)cn1 (stereo unspecified) was read as TDP43 rescue 22.4µM, FUS yeast rescue inactive, Abeta yeast res inconclusive and aSyn rescue inconclusive.
O=c1c2ccccc2nc(-c2ccccc2)n1Cc1ccc(Cl)cc1 was read as TDP43 rescue inactive, FUS yeast rescue inactive, Abeta yeast res inactive and aSyn rescue inactive.
`COc1ccccc1N1CCN(C(=O)c2oc3ccc(Br)cc3c2C)CC1` gave TDP43 rescue 18µM, FUS yeast rescue inactive, Abeta yeast res inactive and aSyn rescue inactive.
For c1cc(N2CCCC2)ccc1C(c1nnnn1C1CCCCC1)N1CCOCC1 (stereo unspecified) the results were TDP43 rescue inactive, FUS yeast rescue 40µM, Abeta yeast res inactive and aSyn rescue inactive.
For O=C(CNC1=NCCS1)c1c[nH]c2ccccc12 the results were aSyn rescue inactive.
`CCOCCc1nnc(NC(=O)C(=O)c2cc(C)n(-c3cccc(C)c3)c2C)s1` gave TDP43 rescue 35µM, FUS yeast rescue inconclusive and Abeta yeast res inactive.
Screening Nc1nn(-c2ccccc2)c(N)c1N=Nc1ccc2c(c1)OCO2 returned TDP43 rescue 18µM, FUS yeast rescue inactive, Abeta yeast res inactive and aSyn rescue inactive.
For Cc1cccc(Cl)c1NC(=O)N1CCCN(c2nc3ccc(Cl)cc3s2)CC1 the results were TDP43 rescue 20µM, FUS yeast rescue inactive, Abeta yeast res inconclusive and aSyn rescue inactive.
Screening COC(=O)[C@]1(Cc2ccccc2)N[C@H](c2ccc(-c3ccccc3)cc2)[C@@H]2C(=O)N(C)C(=O)[C@@H]21 returned TDP43 rescue inactive, FUS yeast rescue inactive, Abeta yeast res inactive and aSyn rescue inactive.
Screening CCCCN(CC)C(=O)Nc1ccc2c(c1)N(C)C(=O)c1ccccc1S2 returned TDP43 rescue inactive, FUS yeast rescue inactive and Abeta yeast res inactive.
O=C(Cn1nc(Cl)nc1Cl)c1ccc2c(c1)OCCO2 was read as TDP43 rescue 11µM, FUS yeast rescue inconclusive, Abeta yeast res inactive and aSyn rescue inactive.
`Cc1cc(-c2nc3ccccc3s2)ccc1N` gave TDP43 rescue 18µM, Abeta yeast res inactive and aSyn rescue inactive.
Cc1ccc(S(=O)(=O)N(CCc2ccccc2)CC(=O)N2CCOCC2)cc1 was read as FUS yeast rescue inactive.
For O=C1C=C(c2ccc(O)cc2)C[C@@H](c2ccc3c(c2)OCO3)C1 the results were TDP43 rescue inactive, FUS yeast rescue inactive, Abeta yeast res inactive and aSyn rescue inactive.
Screening Cc1cccc(NC(=O)c2ccc(C(=O)c3ccccc3)cc2)n1 returned TDP43 rescue inconclusive, FUS yeast rescue inactive, Abeta yeast res inactive and aSyn rescue inactive.
For COC(=O)[C@]12C[C@H](CC(=O)NCCCN3CCCC3=O)C(=O)N(CCc3ccc(OC)c(OC)c3)C1=C[C@H](C(C)(C)C)O[C@@H]2C the results were FUS yeast rescue inactive.
`O=C(N/N=C/c1sc(N2CCOCC2)nc1-c1ccccc1)c1ccccc1O` gave TDP43 rescue 14µM, FUS yeast rescue inactive, Abeta yeast res inactive and aSyn rescue inactive.
Cn1cc(C2(c3c[nH]c4ccccc34)CCN(C(=O)OC(C)(C)C)CC2)c2ccccc21 was read as FUS yeast rescue inactive.

Assay outcomes from PubChem BioAssay.
